About 2,100 (0.66%) of roughly 320,000 compounds were called active. Another 53% or so got no clear call; they are omitted. Calls follow the shape of the dose curve; as a rule, active = well fitted inhibition curve with a large enough effect in the signal ratio, with a control signal flat (not every such curve was filed as active); inconclusive = small, poorly fitted or top-dose-only effect, or effect the other way, or a change in a side signal; inactive = flat fitted curve, though single readings scatter; the % refers to the signal ratio. This excerpt belongs to a sample that is enriched for actives.
Experiment: qHTS Assay for Lipid Storage Modulators in Drosophila S3 Cells;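 as to cell number change: cells counted by Cell Tracker Red CMTPX staining in the red channel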; as to lipid storage change, negative = inhibition: % is scaled to controls: 0 for no effect and ±100 for the full control effect
Conditions: BODIPY lipid droplet fluorescence, 18-24 h, cells fed with added oleic acid; cell number change: measured here: cell count max response; series mostly up to 46.1 µM; lipid storage change, negative = inhibition: at the top concentration
Outline: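 Laser-scanning cytometry quantifies lipid droplet accumulation (500–530 nm total intensity; droplet/cell object ratio) in oleic acid-fed (400 uM added) Drosophila S3 cells treated with a concentration series. 20 uM Triacsin C defined 100% inhibition.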
Potency is read from the fitted curve at half-maximal effect.

Compound	outcome	Potency	cell number change	lipid storage change, negative = inhibition
COC(=O)c1cc(-c2ccc(Br)cc2)c2c(=O)n(C)c(=O)n(C)c2n1		20.6 µM (active)	-16.2%	
O=C(O)CCC(=O)Nc1ccc(S(=O)(=O)c2ccc(NC(=O)CCC(=O)O)cc2)cc1			14.2%	25% (inactive)
Cc1cc(C)cc(NC(=O)c2cc3c(=O)n4ccccc4nc3s2)c1		6.51 µM (active)	-3.42%	
CN(C)c1ccc(/C=N/NC(=O)c2ccccc2O)o1	inactive			
Cc1ccc2oc(C(=O)N3CCC(C(N)=O)(N4CCCCC4)CC3)c(C)c2c1		18.4 µM (active)	-4.2%	
Cc1ccc(S(=O)(=O)N(C)c2nc3ccccc3[nH]c2=S)cc1			4.96%	-4.12% (inactive)
O=C(OCCOCCN=C1NS(=O)(=O)c2ccccc21)c1ccncc1			0.489%	-5.87% (inactive)
Cn1c2ccccc2c(=O)c2c(=O)n(-c3ccccc3)c(-c3ccc(C(C)(C)C)cc3)nc21			8.74%	-2.59% (inactive)
Cc1cccc(C(=O)NCCC(=O)NCc2ccccc2F)c1			10.5%	-21.2% (inactive)
Cc1ccccc1-n1nc2c(c1NC(=O)c1cccs1)CS(=O)(=O)C2	inactive			
Cn1c(-c2ccc(F)cc2)cnc1NCc1ccc(F)cc1F			25.6%	-14.7% (inactive)
CCC(C)NC(=O)C(=O)NCc1ccccn1 (configuration not stated)			4.8%	1.01% (inactive)
CCOc1ccc(-c2noc(-c3cccnc3)n2)cc1OCC	inactive		2.29%	
Cc1ccc(Sc2ncccc2[N+](=O)[O-])cc1			-12.8%	-8.13% (inactive)
O=C(O)CCCC(=O)N1CCOCCOCCOCCOCC1			22.2%	-7% (inactive)
Cc1ccc(-c2csc(NC(=O)C3=COCCO3)n2)cc1			-0.453%	12.5% (inactive)
CC1CC(C)CN(C(=O)COC(=O)Cc2c[nH]c3ccccc23)C1 (configuration not stated)	inactive			
O=C(C1=C(O)C(=O)N(c2ncccn2)C1c1cccc(Cl)c1)c1ccco1 (configuration not stated)		6.51 µM (active)	5.29%	
COc1ccccc1-c1nc(S(=O)(=O)c2ccccc2)c(N2CCOCC2)o1			5.82%	-22.5% (inactive)
O=C(CN1CCN(S(=O)(=O)c2ccccc2)CC1)Nc1ccnn1C1CCCC1	inactive		-2.45%	
N#C/C(=C\c1cccc([N+](=O)[O-])c1)c1nnc2n1CCCCC2		4.11 µM (active)		
C[C@@H](NC(=O)c1nc[nH]c1C(=O)N[C@@H](Cc1ccccc1)C(=O)OCc1ccccc1)c1ccccc1			-24.1%	-0.678% (inactive)
COc1ccc(NS(=O)(=O)c2cccc(C(=O)N/N=C(\C)c3ccc(-n4ccnc4)cc3)c2)cc1	inactive		11.3%	
Cc1ccsc1/C=C/c1n[nH]c(=O)c(C#N)c1C	inactive		22.2%	

Compound	outcome	Potency	cell number change	lipid storage change, negative = inhibition
Cc1ccc2c(c1)C1CN(C)CCC1N2S(=O)(=O)c1ccc(C#N)cc1 (configuration not stated)			-11.9%	4.76% (inactive)
COc1cc(S(=O)(=O)NCc2ccncc2)c(OC)cc1Br		23.1 µM (active)	3.68%	
COc1cccc(/C=N/NC(N)=S)c1OS(=O)(=O)c1ccccc1	inactive		-16.4%	
Nn1c(SCC(=O)Nc2ccccc2)nnc1-c1cccnc1	inactive			
CC(=O)NC(c1ccco1)c1cc(F)c2cccnc2c1O (configuration not stated)	inactive		-4.72%	
COc1cccc(NC(=O)C(=O)NCCC2CCCCN2S(=O)(=O)c2cccs2)c1 (configuration not stated)				-10.7% [at 0.0737 µM] (inactive)
O=C(O)c1cc2nc3c(c(C(F)(F)F)n2n1)CCCC3			-17.1%	-22.7% (inactive)
CCNc1nc(NCC)n2c(SCC(=O)c3ccccc3Cl)nnc2n1				12.4% (inactive)
COc1ccccc1Nc1ccc([N+](=O)[O-])cn1			25.6%	3.34% (inactive)
CC(=O)Nc1cccc(NC(=O)c2ccccc2OCc2ccccc2)c1		0.103 µM (active)	4.05%	
COc1ccc(S(=O)(=O)N(CC(=O)Nc2cccnc2)c2ccccc2OC)cc1	inactive			
COc1ccc(OC)c(CN2CCN(CCCc3ccccc3)C(CCO)C2)c1 (configuration not stated)			25.4%	0.843% (inactive)
O=C(NCC1CCCO1)c1ccc2c(c1)C(=O)N(C1CCCCC1)C2=O (configuration not stated)	inactive		2.66%	
CCOC(=O)C1CCN(CC(=O)c2c(C)[nH]c3ccccc23)CC1	inactive			
O=C(Nc1cccnc1)c1ccc([N+](=O)[O-])o1	inactive			
COc1ccc(OC)c(NC(=O)CC2SC(=Nc3ccc(F)cc3)N(CCC3=CCCCC3)C2=O)c1 (configuration not stated)			1.52%	-15.3% (inactive)
COC(=O)c1c(NC(=O)CN2CCCC(C)C2)c2c(C)cccc2n1C (configuration not stated)		3.26 µM (active)	-24.5%	
CC(C)c1ccc2c(c1)C1Cc3ccccc3C1N2 (configuration not stated)		9.2 µM (active)		
Cc1cc(NC(=O)c2cc([N+](=O)[O-])cc([N+](=O)[O-])c2)no1			2.37%	-20.4% (inactive)
CC(=O)Nc1ccc(S(=O)(=O)Oc2cccc(N3C(=O)C4CCCCC4C3=O)c2)cc1 (configuration not stated)	inactive		5.92%	
CCN(CC)S(=O)(=O)c1ccc(N2CCOCC2)c(NS(=O)(=O)c2ccc(C)c(C)c2)c1			16%	-10.2% (inactive)
Cc1ccc(S(=O)(=O)NCc2ccccc2)cc1C(=O)NCc1ccccn1			-8.5%	-18% (inactive)
Cc1cc(NC(=O)c2ocnc2C)no1			-15.2%	9% (inactive)
CN(C)c1ccc(NC(=O)CN2CCC(N3CCCCC3)CC2)cc1		23.1 µM (active)	-25.9%	

Compound	outcome	Potency	cell number change	lipid storage change, negative = inhibition
Cc1cc(Cl)c2oc(C(=O)N(C)CCCCN3CCOCC3)c(C)c2c1		1.3 µM (active)	-10.7%	
Cc1ccc(C(=O)N/N=C/c2ccc(-c3cccc(Cl)c3)o2)cn1			8.19%	-1.13% (inactive)
CC(=O)Nc1ccc(C(=O)N/N=C/c2cccnc2)cc1			0.939%	12.5% (inactive)
COc1ccc(C)cc1N1CC(C(=O)Nc2ccccc2N2CCCCC2)CC1=O (configuration not stated)		1.03 µM (active)	3.68%	
CCOc1ccc(C(=O)NC(C(=O)NCC(c2cccs2)N(C)C)C(C)C)cc1 (configuration not stated)			-5.63%	16.5% (inactive)
Fc1ccc(-c2ccc(/C=N/n3cnnc3)o2)cc1		10.3 µM (active)	-15.7%	
CCOc1ccccc1NC(=O)C1CCCN(S(=O)(=O)c2cccc3nsnc23)C1 (configuration not stated)			-15.5%	20.9% (inactive)
CN(C)C(=O)NC(Nc1ccc(Cl)cc1Cl)C(Cl)(Cl)Cl (configuration not stated)	inactive			
O=[N+]([O-])c1cccc(CN(CCO)Cc2ccccc2)c1		13 µM (active)	-9.58%	
CCCNC(=O)C(Cc1ccccc1)NS(=O)(=O)c1ccc2c(c1)CCC(=O)N2 (configuration not stated)	inactive			
CC(C)=C1SC(N2CCN(c3cccc(Cl)c3)CC2)=NC1=O			5.96%	-7.9% (inactive)
Cc1cc(NC(=O)c2ccc(C)c([N+](=O)[O-])c2)no1			0.478%	-0.109% (inactive)
CC(O)CNC12CC3CC(CC(C3)C1)C2 (configuration not stated)				-12.7% (inactive)
Cc1[nH]n(-c2ccccc2)c(=O)c1C(=O)c1ccc(Cl)cc1	inactive		-16%	
Fc1cccc(COc2ccccc2CNc2ccccc2)c1			-10%	-3.76% (inactive)
Cc1cccc(N2CCN(C(=O)CCCCCn3c(=S)[nH]c4ccc(N5CCOCC5)cc4c3=O)CC2)c1C		20.6 µM (active)	1.42%	
NC(=O)C1=C[C@@H](C2CCCCC2)C[C@@H](OCCCCO)O1			1.59%	5.82% (inactive)
CCCCC1CCC(c2nc(-c3cccnc3)no2)CC1 (configuration not stated)			-3.76%	16.5% (inactive)
COC(=O)Cc1cc(=O)n2[nH]c(C)c(-c3ccccc3)c2n1			-1.66%	-8.25% (inactive)
COc1ccccc1N(CC(=O)Nc1ccccc1C(=O)N1CCCC1)S(C)(=O)=O		18.4 µM (active)	1.61%	
CCN1C(=O)[C@H]2[C@@H](c3ccc(-c4ccccc4)cc3)N3CCCC[C@@]3(C(=O)OC)[C@H]2C1=O				13.3% (inactive)
CC(=O)c1cccc(NC(=O)NC2CCCCCCC2)c1				10.8% (inactive)
CC1CCN(C(=O)C2CCCN(c3ncnc4c3nc3n4CCCCC3)C2)CC1 (configuration not stated)			-11.2%	20.4% (inactive)
Cc1nc2ccc(NS(=O)(=O)c3ccccc3F)cc2s1			3.06%	12.6% (inactive)

Compound	outcome	Potency	cell number change	lipid storage change, negative = inhibition
COc1ccc(NC(=O)C2CCN(S(C)(=O)=O)CC2)cc1OC			11.1%	16.9% (inactive)
Cc1cc(C)n(CC(=O)NC2CCCc3c2cnn3-c2ccc(C)c(C)c2)n1 (configuration not stated)		16.4 µM (active)	-23%	
Cc1cccc2nc(CSc3nc4ccccc4[nH]3)cn12				-6.23% (inactive)
CCN1CCN(Cc2ccc(NC(=O)c3ccc(C)c(NC(=O)N4CCNC4=O)c3)cc2C(F)(F)F)CC1	inactive		25.7%	
Cn1cc(CN2CCC(CO)CC2)c(-c2ccc(Oc3ccccc3)cc2)n1			-5.37%	15.5% (inactive)
COc1ccccc1NC(=O)CCc1c(C)[nH]c(=O)c(C#N)c1C			16.5%	-20.9% (inactive)
CCCc1nnc(NC(=O)CSc2nc3ccccc3[nH]2)s1			-1.76%	3.54% (inactive)
Cc1ccc2ncnc(Nc3ccccc3)c2c1			-8.5%	8.18% (inactive)
CC(C)N1C/C(=C/c2ccsc2)C(=O)/C(=C/c2ccsc2)C1		14.6 µM (active)	-15.9%	
CNC(=O)NC(=O)COc1ccc2oc3c(c2c1)CCCC3		0.58 µM (active)	18.9%	
COCCn1c(=S)[nH]c2cc(C(=O)NCCc3ccccc3)ccc2c1=O		2.31 µM (active)	-6.13%	
CCOC(=O)COc1ccc(C)cc1-c1ccno1	inactive			
CNC(=S)N(Cc1cc2ccc(OC)cc2[nH]c1=O)CC1CCCO1 (configuration not stated)			-8.74%	-12.6% (inactive)
CCCCn1c(SCC(=O)N(C)C)nnc1-c1ccncc1			9.01%	11.4% (inactive)
CCOC(=O)C1[C@H]2C(=O)N(C(C)c3ccc(OC)cc3)C[C@]23C=C[C@H]1O3 (some centres not stated)	inactive		-3.61%	
COc1ccc(S(=O)Cc2ccc(C(=O)NC3CC3)o2)cc1 (configuration not stated)			13.8%	12% (inactive)
Cc1cccc(N(Cc2cc(=O)[nH]c3ccccc23)C(=O)CCl)c1		20.6 µM (active)	-1.53%	
c1csc(Cc2nc3ccccc3[nH]2)c1	inactive			
CC(=O)N(Cc1ccco1)C1(C(=O)NC2CCCCC2)CCCCC1			-0.0608%	1.16% (inactive)
Cc1ccc(OCCCCNC2CCCCC2)c(C)c1	inactive			
O=[N+]([O-])c1cccc(C(=S)N2CCCC2)c1			3.41%	9.9% (inactive)
O=C(Nc1ccc(Cl)cc1)NN1CC(=O)N(c2cccc(C(F)(F)F)c2)CC1=O			-8.1%	-5.06% (inactive)
CCOc1ccc(S(=O)(=O)N2CCC(C(=O)N3CCN(Cc4ccccc4)CC3)CC2)cc1	inactive		-0.232%	
COC(=O)/C=C1\SC(=Nc2ccccc2)NC1=O	inactive		10.6%	

Source: PubChem BioAssay AID2685 (National Center for Advancing Translational Sciences (NCATS), 2010)
